# Measurements published in PubChem BioAssay (NCI).
# Compounds without any hit were thinned out: in the full panel of roughly 79,000, 15% have a hit. Active and inactive are the calls of the source. Rule as the data show it: active = growth inhibition above about 70%; inactive = the rest.
# Experiment: NCI Yeast Anticancer Drug Screen. Data for the cln2 rad14 strain (AID 165);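 also: 0% = growth equal to vehicle treated cultures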
# Details: S. cerevisiae cln2 rad14 strain, at 5.0 µM (retest, dose inferred, filed as 0.5), stronger effect = higher value
# In short: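 The screen exposed genetically defined yeast (cln2 rad14) to test compounds and scored growth inhibition relative to vehicle-treated controls.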
row,Structure (SMILES),growth inhibition
1,CCCCC#C[I+]c1ccccc1,58% (inactive)
2,CCOC(=O)C1C(c2cccc(OC)c2O)c2cc3c(cc2OC1(C)N1CCCC1)OCO3 (stereo not drawn),-5% (inactive)
3,Nc1ncnc2nn(C3OC(CO)C(O)C3O)nc12 (stereo not drawn),-29% (inactive)
4,Nc1nc(-c2ccc3c(c2)Sc2ccccc2O3)cs1,7% (inactive)
5,O=C1C=CC(Nc2cccc([N+](=O)[O-])c2)C1Nc1cccc([N+](=O)[O-])c1 (stereo not drawn),-8% (inactive)
6,O=C(CC(=O)c1ccccc1)CC(=O)c1ccccc1,31% (inactive)
7,Fc1ccc(CSC(=S)Nc2ccc(Br)cc2)cc1,-9% (inactive)
8,Cc1cc([N+](=O)[O-])c2nnnn2c1,-1% (inactive)
9,CN(c1ccc(C(N)=O)cc1)c1c(O)c2ccccc2[nH]c1=O,4% (inactive)
10,O=C(/C=C\c1cccc2ccccc12)c1ccccn1,0% (inactive)
11,COc1ccc2c(c1)CCc1c(CO)c(COC(=O)NC(C)C)n(C)c1-2,3% (inactive)
12,O=C1CC(O)CC(=O)C1=C(O)CCCCCCCCCCc1ccccc1 (stereo not drawn),24% (inactive)
13,CC1CCN(CCCOC(=O)c2ccccc2)CC1,25% (inactive)
14,Cc1ccc(S(=O)(=O)OC2COC3C(OS(=O)(=O)c4ccc(C)cc4)COC23)cc1 (stereo not drawn),1% (inactive)
15,Cc1nn(C(=S)S)c(C)c1N=Nc1cccc(F)c1,1% (inactive)
16,O=C1C(=Cc2ccccc2O)N=C(c2ccccc2)N1n1c(-c2ccccc2)nc2ccccc2c1=O,8% (inactive)
17,O=C1/C(=C/c2ccccc2)CNC/C1=C\c1ccccc1,10% (inactive)
18,Cc1cc(Br)c(P(=O)(O)O)cc1[N+](=O)[O-],0% (inactive)
19,Oc1cc(Cc2ccccc2)c(Cc2ccccc2)cc1O,-1% (inactive)
20,O=S1(=O)CCN(c2ccccc2CC(c2c[nH]c3ccccc23)c2c[nH]c3ccccc23)CC1,5% (inactive)

row,Structure (SMILES),growth inhibition
1,CCCCCC(O)C(C)CO (stereo not drawn),-7% (inactive)
2,Cc1cc(=O)c2cc(N=Cc3ccc([N+](=O)[O-])o3)ccc2o1,0% (inactive)
3,CN(C)C(=S)/N=c1\ssc(=S)n1Cc1ccco1,-7% (inactive)
4,O=[N+]([O-])c1ccc2nc(Nc3ccccc3)c(Nc3ccccc3)nc2c1,24% (inactive)
5,CC(=O)NC(CCC(=O)O)C(=O)O.[NH-]C1CCCCC1[NH-].[Pt+2] (stereo not drawn),88% (active)
6,CC(=O)Oc1c2c(c(C)c3ccccc13)C(=O)c1cccnc1C2=O,10% (inactive)
7,C=C1C(=O)OC2C(C)C3C=CC(=O)[C@@]3(C)C(OC(=O)/C(C)=C/C)C1[C@@H]2OC(C)=O (stereo partly drawn),11% (inactive)
8,O=C(O)/C=C/c1ccc2c(c1)CC1(Cc3ccccc3C1)C2,64% (inactive)
9,C(=C\c1ccc(-[n+]2nc(-c3ccccc3)nn2-c2ccccc2)cc1)/c1ccccc1,54% (inactive)
10,O=CC(O)C(O)C(O)C(O)C(=O)NCCCCCCCCCCCCNC(=O)C(O)C(O)C(O)C(O)C=O (stereo not drawn),-2% (inactive)
11,CCCCCCCCCCN(CCCCCCCCCC)CC(O)c1cc(-c2ccccc2)nc2ccccc12 (stereo not drawn),0% (inactive)
12,CC1(C)C(=O)C(C(Cl)(Cl)Cl)=C(Cl)C(=O)C1(Cl)Cl,49% (inactive)
13,Cc1cccc2c1CC1(C2)Cc2c(C)cccc2C1=O (stereo not drawn),26% (inactive)
14,Oc1c(Cl)cc(C(c2cc(Cl)c(O)c(Cl)c2)C(c2cc(Cl)c(O)c(Cl)c2)c2cc(Cl)c(O)c(Cl)c2)cc1Cl,98% (active)
15,Cc1ccc(S(=O)(=O)NC(Cc2ccccc2)C(=O)CCl)cc1 (stereo not drawn),44% (inactive)
16,CCOC(=O)/C(C#N)=C/c1coc2cc(C)cc(C)c2c1=O,-2% (inactive)
17,CN(C)/N=C\C1CC=CCC1 (stereo not drawn),-58% (inactive)
18,NCC(=O)N/N=C/c1ccc([N+](=O)[O-])o1,-1% (inactive)
19,CCc1cc(CC)c(-c2ccco2)c(COC(=O)NC)c1,-7% (inactive)

# Same assay, conditions: S. cerevisiae cln2 rad14 strain, at 50.0 µM (retest, dose inferred, filed as 5.0), stronger effect = higher value
row,Structure (SMILES),growth inhibition
1,CCCCC#C[I+]c1ccccc1,58% (inactive)
2,CCOC(=O)C1C(c2cccc(OC)c2O)c2cc3c(cc2OC1(C)N1CCCC1)OCO3 (stereo not drawn),-4% (inactive)
3,Nc1ncnc2nn(C3OC(CO)C(O)C3O)nc12 (stereo not drawn),-18% (inactive)
4,Nc1nc(-c2ccc3c(c2)Sc2ccccc2O3)cs1,99% (active)
5,O=C1C=CC(Nc2cccc([N+](=O)[O-])c2)C1Nc1cccc([N+](=O)[O-])c1 (stereo not drawn),-24% (inactive)
6,O=C(CC(=O)c1ccccc1)CC(=O)c1ccccc1,55% (inactive)
7,Fc1ccc(CSC(=S)Nc2ccc(Br)cc2)cc1,99% (active)
8,Cc1cc([N+](=O)[O-])c2nnnn2c1,4% (inactive)
9,CN(c1ccc(C(N)=O)cc1)c1c(O)c2ccccc2[nH]c1=O,42% (inactive)
10,O=C(/C=C\c1cccc2ccccc12)c1ccccn1,97% (active)
11,COc1ccc2c(c1)CCc1c(CO)c(COC(=O)NC(C)C)n(C)c1-2,85% (active)
12,O=C1CC(O)CC(=O)C1=C(O)CCCCCCCCCCc1ccccc1 (stereo not drawn),33% (inactive)
13,CC1CCN(CCCOC(=O)c2ccccc2)CC1,54% (inactive)
14,Cc1ccc(S(=O)(=O)OC2COC3C(OS(=O)(=O)c4ccc(C)cc4)COC23)cc1 (stereo not drawn),-5% (inactive)
15,Cc1nn(C(=S)S)c(C)c1N=Nc1cccc(F)c1,5% (inactive)
16,O=C1C(=Cc2ccccc2O)N=C(c2ccccc2)N1n1c(-c2ccccc2)nc2ccccc2c1=O,33% (inactive)
17,O=C1/C(=C/c2ccccc2)CNC/C1=C\c1ccccc1,98% (active)
18,Cc1cc(Br)c(P(=O)(O)O)cc1[N+](=O)[O-],-5% (inactive)
19,Oc1cc(Cc2ccccc2)c(Cc2ccccc2)cc1O,97% (active)
20,O=S1(=O)CCN(c2ccccc2CC(c2c[nH]c3ccccc23)c2c[nH]c3ccccc23)CC1,62% (inactive)

row,Structure (SMILES),growth inhibition
1,CCCCCC(O)C(C)CO (stereo not drawn),-4% (inactive)
2,Cc1cc(=O)c2cc(N=Cc3ccc([N+](=O)[O-])o3)ccc2o1,10% (inactive)
3,CN(C)C(=S)/N=c1\ssc(=S)n1Cc1ccco1,-11% (inactive)
4,O=[N+]([O-])c1ccc2nc(Nc3ccccc3)c(Nc3ccccc3)nc2c1,93% (active)
5,CC(=O)NC(CCC(=O)O)C(=O)O.[NH-]C1CCCCC1[NH-].[Pt+2] (stereo not drawn),98% (active)
6,CC(=O)Oc1c2c(c(C)c3ccccc13)C(=O)c1cccnc1C2=O,0% (inactive)
7,C=C1C(=O)OC2C(C)C3C=CC(=O)[C@@]3(C)C(OC(=O)/C(C)=C/C)C1[C@@H]2OC(C)=O (stereo partly drawn),81% (active)
8,O=C(O)/C=C/c1ccc2c(c1)CC1(Cc3ccccc3C1)C2,93% (active)
9,C(=C\c1ccc(-[n+]2nc(-c3ccccc3)nn2-c2ccccc2)cc1)/c1ccccc1,99% (active)
10,O=CC(O)C(O)C(O)C(O)C(=O)NCCCCCCCCCCCCNC(=O)C(O)C(O)C(O)C(O)C=O (stereo not drawn),18% (inactive)
11,CCCCCCCCCCN(CCCCCCCCCC)CC(O)c1cc(-c2ccccc2)nc2ccccc12 (stereo not drawn),26% (inactive)
12,CC1(C)C(=O)C(C(Cl)(Cl)Cl)=C(Cl)C(=O)C1(Cl)Cl,89% (active)
13,Cc1cccc2c1CC1(C2)Cc2c(C)cccc2C1=O (stereo not drawn),20% (inactive)
14,Oc1c(Cl)cc(C(c2cc(Cl)c(O)c(Cl)c2)C(c2cc(Cl)c(O)c(Cl)c2)c2cc(Cl)c(O)c(Cl)c2)cc1Cl,98% (active)
15,Cc1ccc(S(=O)(=O)NC(Cc2ccccc2)C(=O)CCl)cc1 (stereo not drawn),88% (active)
16,CCOC(=O)/C(C#N)=C/c1coc2cc(C)cc(C)c2c1=O,89% (active)
17,CN(C)/N=C\C1CC=CCC1 (stereo not drawn),-70% (inactive)
18,NCC(=O)N/N=C/c1ccc([N+](=O)[O-])o1,5% (inactive)
19,CCc1cc(CC)c(-c2ccco2)c(COC(=O)NC)c1,25% (inactive)
